Screening data as filed in PubChem.
MEKK3 PB1 HTS – raises or lowers MEK5 binding to the human MEKK3 PB1 domain. Q99759. hit rate 1.4% among 290,000. bead-based flow cytometry, Alexa488-MEK5 binding to MEKK3; actives lie on both sides; 0 = blocked by unlabeled MEK5, 100 = vehicle. AID 1529. binding response (% of control), % at 10 µM;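 active = binding response more than 3 SD above or below the average of its plate-row segment, actives on both sides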;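 note: Alexa488 bead fluorescence after subtracting the streptavidin-only scavenger bead signal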
Target sequence (Q99759 whole entry, looked up, the tested form may be a part): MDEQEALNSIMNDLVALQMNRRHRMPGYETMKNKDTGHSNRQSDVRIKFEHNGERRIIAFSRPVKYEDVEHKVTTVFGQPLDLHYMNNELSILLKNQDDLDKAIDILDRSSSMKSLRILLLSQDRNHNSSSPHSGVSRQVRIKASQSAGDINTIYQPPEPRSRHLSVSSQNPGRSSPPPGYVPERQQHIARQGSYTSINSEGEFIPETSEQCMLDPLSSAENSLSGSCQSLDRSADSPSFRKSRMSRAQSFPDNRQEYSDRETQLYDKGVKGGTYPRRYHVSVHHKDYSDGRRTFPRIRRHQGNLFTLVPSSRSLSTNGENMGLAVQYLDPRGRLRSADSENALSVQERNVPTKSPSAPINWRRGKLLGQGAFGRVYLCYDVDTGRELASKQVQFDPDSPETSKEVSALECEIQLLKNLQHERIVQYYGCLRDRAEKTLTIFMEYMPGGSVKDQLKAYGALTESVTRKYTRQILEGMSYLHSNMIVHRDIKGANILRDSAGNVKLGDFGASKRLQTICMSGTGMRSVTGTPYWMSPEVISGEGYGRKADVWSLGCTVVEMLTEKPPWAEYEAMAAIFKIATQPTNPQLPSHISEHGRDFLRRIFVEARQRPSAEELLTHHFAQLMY
CHT inh – inhibitors of human choline transporter CHT. Q9GZV3. CHT-expressing cells, membrane potential dye, choline response; hits give low values. hit rate 0.86% among 310,000. B-score at 10 µM;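 active = B-score over 3 SD under the library average, and starting fluorescence ratio not unusually high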;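 note: choline stimulus applied at its EC90 after an EC20 pre-addition; B-score computed on integrated fluorescence ratio after choline addition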
SUMO Mot1 rescue – blocks SUMOylation pathway, rescuing yeast Mot1-301 growth; S. cerevisiae Mot1-301 growth rescue, ATP luminescence, 38.5C; percent above DMSO median, 100 means doubled; growth rescue, % at 18.8 µM; hit rate 1% among 320,000; AID 2716;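 active = every valid replicate shows activation above 250% relative to neutral control wells; inactive = the rest, any valid replicate at or below 250%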
MEKK2wt PB1 HTS – raises or lowers MEK5 binding to wildtype human MEKK2 PB1 domain. Q9Y2U5. bead flow cytometry, Alexa488-MEK5 binding to MEKK2 WT; actives lie on both sides. binding response (% of control), % at 10 µM. hit rate 1.1% among 290,000. AID 1531; in the data active = binding response below about 67% or above about 130%
MEKK2mut PB1 HTS – signal of MEK5 binding to mutant human MEKK2 PB1 domain; bead flow cytometry, Alexa488-MEK5 binding to MEKK2 mutant; percent response, % at 10 µM; hit rate 0.35% among 290,000; AID 1530; in the data active = percent response above about 24%, passing the limit was not always enough
CHT PAM – allosterically activates the human high affinity choline transporter; Q9GZV3; CHT-expressing cells, membrane potential dye, choline EC20; hits give high values; LV-AA mutant CHT in HEK293 cells; B-score at 10 µM; hit rate 0.49% among 310,000;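 active = initial fluorescence not abnormally high and integrated response B-score, plate-corrected, over 3 SD above library mean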
MEKK2wt confirm – raises or lowers MEK5 binding to wildtype human MEKK2, retest; shares compounds with MEKK3 PB1 HTS; bead flow cytometry, Alexa488-MEK5 binding to MEKK2 WT; actives lie on both sides; binding response (% of control), % at 10 µM; hit rate 2.4% among 5,900; in the data active = binding response below about 16% or above about 210%; inactive = in between
MEKK2mut-MEK5 – signal of MEK5 binding to mutant human MEKK2, retest. AID 1893. percent response, % at 10 µM. bead flow cytometry, Alexa488-MEK5 binding to MEKK2 mutant. hit rate 2% among 5,900. shares compounds with MEKK3 PB1 HTS; in the data active = percent response mostly above about 71%, no sharp cut-off; inactive = mostly below about 38%;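 note: higher means compound restores mutant binding toward wildtype level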
MEKK3 confirm – MEKK3-MEK5 PB1 inhibition, single concentration confirmation; hit rate 1.8% among 5,900; binding response (% of control), % at 10 µM; shares compounds with MEKK3 PB1 HTS; bead flow cytometry, Alexa488-MEK5 binding to MEKK3; hits give low values;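 active = binding response below 72% of control, or above a set upper limit, though filed actives all read lower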;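 note: lower values mean stronger disruption of MEK5 binding to MEKK3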
Large screens that a line does not name were inactive (follow-up assays come after a bar, where shown); [ ] = another dose, or the depositor's remark. Hits are enriched below; roughly 4.1% of the tested compounds scored in any of these assays.

CCN(CC)CCN(C(=O)c1ccc([N+](=O)[O-])cc1)c1nc2c(OC)cccc2s1	none
Cc1cc(C)n2nc(CNS(=O)(=O)c3ccc(F)c(C)c3)nc2n1	none
COc1cc(CNCCc2ccc(S(N)(=O)=O)cc2)ccc1OCc1ccc(Cl)cc1	MEKK2wt PB1 HTS 232, MEKK2mut PB1 HTS 71 | MEKK2wt confirm inactive | MEKK2mut-MEK5 inactive | MEKK3 confirm inactive
CCN(CC)S(=O)(=O)c1ccc(NS(=O)(=O)c2ccc(O)c([N+](=O)[O-])c2)cc1	MEKK3 PB1 HTS 144 | MEKK2wt confirm inactive | MEKK2mut-MEK5 inactive | MEKK3 confirm inactive
Cc1cc(C)nc(Sc2nc(Cl)nc(N(c3ccccc3)c3ccccc3)n2)n1	none
CCOc1ccccc1NC(=O)N1CCCN(c2ncccc2C#N)CC1	none
CCOC(=O)Cc1csc(NC(=O)Cc2ccc([N+](=O)[O-])cc2)n1	MEKK3 PB1 HTS 132 | MEKK2wt confirm inactive | MEKK2mut-MEK5 inactive | MEKK3 confirm inactive
Cn1c(N)c(C(=O)COC(=O)COc2ccc(C#N)cc2)c(=O)n(C)c1=O	none
CCNc1ccc(C(=O)OCC(=O)NCc2ccccc2Cl)cc1[N+](=O)[O-]	MEKK3 PB1 HTS 140 | MEKK2wt confirm inactive | MEKK2mut-MEK5 inactive | MEKK3 confirm inactive
O=C(Nc1ccc2c(c1)OCO2)c1ccc(NC2CC2)c([N+](=O)[O-])c1	MEKK3 PB1 HTS 151 | MEKK2wt confirm inactive | MEKK2mut-MEK5 inactive | MEKK3 confirm inactive
Cc1cc(N/N=C/c2ccc(Cl)cc2Cl)nc(NCc2ccccc2)n1	MEKK2wt PB1 HTS 161 | MEKK2wt confirm inactive | MEKK2mut-MEK5 inactive | MEKK3 confirm inactive
Cc1ccc(S(=O)(=O)/N=C(/Nc2ccc([N+](=O)[O-])cc2)c2ccccc2)cc1	none
CCCc1ccc(Oc2cn[nH]c2-c2ccc(O)c(C)c2O)cc1	MEKK3 PB1 HTS 123.0 | MEKK2wt confirm inactive | MEKK2mut-MEK5 inactive | MEKK3 confirm inactive
CCOC(=O)Cn1nc(C)c(NC(=O)c2ccc([N+](=O)[O-])c(C)c2)c1C	none
COc1cc(/C=C(/NC(=O)c2ccccc2)C(=O)N2CCOCC2)c([N+](=O)[O-])cc1OC	none
Oc1c(Br)cc(C=Nc2ccc3nc(-c4ccccc4)[nH]c3c2)c(O)c1Br	MEKK2wt PB1 HTS 56.0[inhibitor] | MEKK2wt confirm inactive | MEKK2mut-MEK5 inactive | MEKK3 confirm inactive
CCCCCCCCCCCCCCCC(O)C(N)CO (stereo not drawn)	MEKK2wt PB1 HTS 220, MEKK2mut PB1 HTS 38 | MEKK2wt confirm inactive | MEKK2mut-MEK5 inactive | MEKK3 confirm inactive
COc1ccc(Cl)cc1NC(=S)N1CCN(C(=O)C2CCCO2)CC1 (stereo not drawn)	none
Cc1ccc(/C=C2\SC(=S)N(CCC(=O)NNC(=O)c3ccncc3)C2=O)cc1	none
Oc1ccc(-c2sc(Nc3ccccc3)n[n+]2-c2ccc(F)cc2)cc1	none
Cc1ccc(C)c(N2CCN(C(=O)COc3cc(=O)n(C)c4ccccc34)CC2)c1	none (no result: MEKK3 PB1 HTS, MEKK2wt PB1 HTS, MEKK2mut PB1 HTS)
CSc1nc(NCCCN(C)C)c2c3c(sc2n1)CN(C)CC3	MEKK2wt PB1 HTS 138, MEKK2mut PB1 HTS 30 | MEKK2wt confirm inactive | MEKK2mut-MEK5 inactive | MEKK3 confirm inactive
Cc1noc(NS(=O)(=O)c2ccc(NS(=O)(=O)c3ccc(Cl)cc3)cc2)c1C	none (no result: MEKK3 PB1 HTS, CHT inh, MEKK2wt PB1 HTS, MEKK2mut PB1 HTS, CHT PAM)
COc1ccc(OC2OC3COC(C)(C)OC3C(O)C2NC(C)=O)cc1 (stereo not drawn)	MEKK2mut PB1 HTS 24 | MEKK2wt confirm inactive | MEKK2mut-MEK5 inactive | MEKK3 confirm inactive
Fc1ccc(-[n+]2nc(Nc3ccccc3)sc2-c2c3ccccc3cc3ccccc23)cc1	MEKK2mut PB1 HTS 31 | MEKK2wt confirm inactive | MEKK2mut-MEK5 inactive | MEKK3 confirm inactive
CN(CC(=O)Nc1cccc(Cl)c1)S(=O)(=O)c1ccc2c(c1)n(C)c(=O)c(=O)n2C	none
N#Cc1sc2nc(C3CC3)cc(-c3ccccc3)c2c1N	MEKK3 PB1 HTS 131 | MEKK2wt confirm inactive | MEKK2mut-MEK5 inactive | MEKK3 confirm inactive
Cc1cc(NC(=O)Cc2ccccc2)c2ccccc2n1	none
NC(=O)[C@H]1CC2(CC(c3cccc(NC(=O)CC(c4ccccc4)c4ccccc4)c3)=NO2)CN1C(=O)CC(c1ccccc1)c1ccccc1 (stereo partly drawn)	SUMO Mot1 rescue 355.3
O=C(NC1CCCCC1)N1CCN(c2ccc([N+](=O)[O-])cc2)CC1	none
Cc1cc(C)n(C(=O)CCCCCCCCC(=O)n2nc(C)cc2C)n1	none
CCN(CC)CCN(C(=O)c1ccc(C(=O)c2ccccc2)cc1)c1nc2cc3c(cc2s1)OCO3	MEKK2wt PB1 HTS 157.0, MEKK2mut PB1 HTS 31.0 | MEKK2wt confirm inactive | MEKK2mut-MEK5 inactive | MEKK3 confirm inactive
Cc1cc(C2=NNC(=NCCc3ccccc3)SC2)c(C)n1-c1c(C)n(C)n(-c2ccccc2)c1=O	MEKK3 PB1 HTS 50.0[inhibitor] | MEKK2wt confirm inactive | MEKK2mut-MEK5 inactive | MEKK3 confirm inactive
COc1ccc2[nH]c3c(C)c4ccncc4c(C)c3c2c1	MEKK2wt PB1 HTS 177, MEKK2mut PB1 HTS 53 | MEKK2wt confirm 243 | MEKK2mut-MEK5 88 | MEKK3 confirm inactive
COc1cccc(-c2cc3nc(-c4ccccc4)cc(N4CCC5(CC4)OCCO5)n3n2)c1	MEKK3 PB1 HTS 125.0, MEKK2wt PB1 HTS 137.0, MEKK2mut PB1 HTS 25.0 | MEKK2wt confirm inactive | MEKK2mut-MEK5 inactive | MEKK3 confirm inactive
Cc1cccc(C)c1NC(=O)Cn1nnc(-c2ccc(CN3CCC(C)CC3)cc2)n1	MEKK3 PB1 HTS 144 | MEKK2wt confirm inactive | MEKK2mut-MEK5 inactive | MEKK3 confirm inactive
CC(C)CCN1CCN(Cc2cccc3cccnc23)CC1CCO (stereo not drawn)	none
